Measurements taken from PubChem BioAssay (NCI).
Compounds without any hit were thinned out: in the full panel of roughly 83,000, 20% have a hit.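 Results are percent growth after 48 hours of single-concentration exposure. 100 means growth as in untreated cells, lower positive values show inhibition; negative values down to -100 show cell death.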 Activity calls are given as the source filed them.

The molecules below were run on CCRF-CEM leukemia (assay: NCI-60 one-dose screen, 48 h (100 = growth as untreated, 0 = no growth, -100 = all killed)). Settings: 10 µM unless noted.
Procedure: Growth inhibition of the CCRF-CEM human tumor cell line is measured as a screen for anti-cancer activity. Cells are grown in 96 well plates and exposed to the test compound for 48 hours. Compounds are tested at a single concentration, which is 10^-5 M for most compounds. The reported endpoint is percent growth (GI% or GIPRCNT), where numbers from 0 - 100% represent growth inhibition, and numbers from -100% - 0 represent cell death. For example, a value of 40 represents 60% growth inhibition. A value of 0 means no net growth occurred over the course of the experiment. A value of -40 indicates 40% of cells at the beginning of the experiment died by the end of the experiment. A value of -100 means all cells are dead at the end of the experiment.
NCI-60 Human Tumor Cell Lines Screen was performed using the standard one-dose NCI protocol, which is described in more detail at https://dtp.cancer.gov/discovery_development/nci-60/default.htm.
Compounds with GIPRCNT values below 10 were considered active. Activity score was based on GIPRCNT using the following formula: […]
Score is 0 for GIPRCNT values of 100 or above, 50 for GIPRCNT values of 0, and 100 for GIPRCNT values of -100.

| Structure (SMILES) | growth |
| --- | --- |
| COc1ccc(/C=C\C(=O)/C=C/c2ccc(OC)cc2)cc1 | 37.4% (inactive) |
| CC(c1ccccc1)N1C(=O)CSC1=S (stereo not given) | 63.8% (inactive) |
| COC1OC(C(O)C(O)CO)C(O)C(O)C1O (stereo not given) | 95.4% (inactive) |
| CC(=O)NCNC(C)=O | 93.3% (inactive) |
| CCCCc1ccc2nc(NC(=O)OC)[nH]c2c1 | -15.5% (active) |
| CC1CC(C)S(=O)(=O)C1 (stereo not given) | 101% (inactive) |
| C/C(=N\Nc1ccc([N+](=O)[O-])cc1[N+](=O)[O-])c1ccc(Br)cc1 | 96.5% (inactive) |
| CCOC(=O)/C(C)=C\c1ccc(OC)c(OC)c1 | 88.8% (inactive) |
| O=Cc1ccc(O)c(O)c1 | 57.8% (inactive) |
| CCNCC(C)(C)O | 106% (inactive) |
| c1ccc(Nc2ccccn2)nc1 | 90.9% (inactive) |
| O=C(O)c1ccc(OCc2ccccc2)cc1 | 104% (inactive) |
| CCCCCCCCCCCCCCCCOc1ccccc1NC(=O)CC(C)=O | 57.1% (inactive) |
| Nc1c(O)c(S(=O)(=O)O)c(O)c2c1C(=O)c1ccccc1C2=O | 28% (inactive) |
| Nc1ncnc(Nc2ccccc2)n1 | 104% (inactive) |
| NC(=O)N1CCOCC1 | 88.9% (inactive) |
| C1CCc2onc(-c3noc4c3CCCCC4)c2CC1 | 99.3% (inactive) |
| CCOc1ccccc1NC(=O)CCl | 63.5% (inactive) |
| Cc1ccc(N2C(=O)c3cccc4c(N)c(S(=O)(=O)O)cc(c34)C2=O)cc1 | 100% (inactive) |
| CC(C)NC(=O)OCc1c(COC(=O)NC(C)C)c(-c2ccc(Cl)cc2)n2c1CCC2 | 51.5% (inactive) |

| Structure (SMILES) | growth |
| --- | --- |
| CC(=O)C1C(=O)C(=O)N(c2ccc(Cl)c(Cl)c2)C1=O (stereo not given) | 115% (inactive) |
| COc1ccc(C(=O)C(=O)c2ccccc2)cc1 | -54.2% (active) |
| BrCc1cccc(C[P+](c2ccccc2)(c2ccccc2)c2ccccc2)c1 | 36.1% (inactive) |
| CN(C)c1ccc(O)c2c1CC1CC3C(N(C)C)C(=O)C(C(N)=O)=C(O)C3(O)C(=O)C1=C2O (stereo not given) | 44.9% (inactive) |
| Nc1nnc2cc(F)ccc2n1 | 107% (inactive) |
| CCC(=O)Oc1ccc2ccccc2c1 | 89.8% (inactive) |
| C[n+]1cc2cc3c(cc2c2ccccc21)OCO3 | 57.5% (inactive) |
| Nc1cc(F)ccc1[N+](=O)[O-] | 110% (inactive) |
| CCOP(=O)(OCC)/C(=C\N1C(=O)CC(=O)NC1=S)C(=O)OC | 103% (inactive) |
| Cc1ccc[n+](CCC(N)=O)c1 | 90.8% (inactive) |
| Cn1/c(=N\N=C\c2ccccc2OCCO)sc2ccccc21 | 93.3% (inactive) |
| O=C(NCc1ccccc1)c1cccc([N+](=O)[O-])c1 | 90.9% (inactive) |
| C=CCc1cc(OC)c(OC)c(OC)c1 | 104% (inactive) |
| C[n+]1c(/C=C\C=C\N2CCCCC2)sc2ccccc21 | 8.73% (active) |
| CCCC(=O)CC(=O)c1ccccc1 | 97.5% (inactive) |
| C=CCC(OC(C)=O)c1ccc(OC)c(OC)c1 (stereo not given) | 100% (inactive) |
| Clc1cccc(Cl)c1C1CSc2ccccc2N=C1c1ccccc1 (stereo not given) | -12.9% (active) |
| Cc1ccc(C)c(CN(C)C)c1O | 135% (inactive) |
| CCN(CC)CCCC(C)NC(=S)N/N=C(\C)c1ccccn1 (stereo not given) | 29.8% (inactive) |
| COC1OC(COC(C)=O)C(OC(C)=O)C(OC(C)=O)C1OC(C)=O (stereo not given) | 95.9% (inactive) |
